Source: PubChem
Most compounds without a hit are left out; they make up all but 10% or so of the library.
BAZ2B inh: inhibitors of human BAZ2B bromodomain; AlphaScreen BAZ2B-H3K14Ac peptide displacement; hit rate 4.4% among 360,000; Potency, µM (highest dose often 114 µM), without a hit: top-dose activity change, negative = inhibition, actives largely listed as inhibitors; Q9UIF8; note: % is set by controls: 0 for no effect and ±100 for the full control effect; nearly all actives have a fitted effect of over 60% in size
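AlphaScreen displacement: compounds (up to 110uM) incubated 30 min at room temperature with a preformed 50 nM BAZ2B/50 nM biotinylated H3K14Ac peptide complex in PBS pH 7.4 with Tween-20. Donor and acceptor beads at 10 ug/mL final added, 20 min light-protected before reading.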
L3MBTL1 inh: blocks human L3MBTL1; Q9Y468; AlphaScreen L3MBTL1–H3K9me1 peptide binding; AID 485360; Potency, µM (top dose mostly 57.1 µM), inactives show at the top dose activity, negative = inhibition, hits mostly inhibitors; hit rate 0.66% among 230,000; note: % is set by controls: 0 for no effect and ±100 for the full control effect; nearly all actives have a fitted effect of over 60% in size
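First, the protein-peptide complex forms for 30 min at room temperature (L3MBTL1 50 nM, biotinylated H3K9me1 peptide 75 nM). Next, compounds are pin-transferred and incubated 30 min. Finally, AlphaScreen beads are added and read after 30 min.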
HP1b chromo inh: inhibitors of HP1-beta chromodomain binding to methylated histone tails; P83916; AlphaScreen HP1-beta / biotin-H3K9me3 peptide binding; Potency, µM (series often up to 114 µM), inactives show top-dose activity change, negative = inhibition, hits mostly inhibitors; hit rate 0.56% among 390,000; AID 540317; note: nearly all actives have a fitted effect of over 70% in size
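Compound inhibition of the preformed complex between 50 nM HP1-beta and 50 nM biotinylated H3K9me3 peptide was read by AlphaScreen. Buffer was PBS pH 7.4 with 0.01% Tween-20. Incubations ran 30 min at room temperature, with 10 ug/mL donor/acceptor beads.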
JMJD2A Tudor inh: blocks the human JMJD2A Tudor domain | O75164 | AlphaScreen JMJD2A-Tudor / H3K4me3 peptide binding | Potency, µM (titrated, usually from 114 µM), inactives show at the top dose activity change, negative = inhibition, actives largely listed as inhibitors | hit rate 4.4% among 390,000 | AID 504339; note: % is set by controls: 0 for no effect and ±100 for the full control effect; nearly all actives have a fitted effect of over 50% in size
G9a inh: inhibitors of human histone lysine methyltransferase G9a. G9a H3K9 monomethylation, AlphaScreen, 2 h. hit rate 8.8% among 350,000. Q96KQ7. AID 504332. Potency, µM (highest dose often 102 µM), for inactives: top-dose activity, negative = inhibition, hits mostly inhibitors; note: % is set by controls: 0 for no effect and ±100 for the full control effect; nearly all actives have a fitted effect of over 75% in size
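Quantitative HTS format: methyltransferase activity on a biotin-tagged H3K9 peptide is measured by AlphaScreen, using a rabbit anti-monomethyl-H3K9 antibody with streptavidin donor and anti-IgG acceptor beads. Final levels are 20 nM enzyme, 500 nM peptide, 20 uM SAM; 2 h RT.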
GLS inhibitor: blocks human kidney-isoform glutaminase activity. GLS enzymatic activity, qHTS titration. Potency, µM (series often up to 45.5 µM), for the others: top-dose activity change, negative = inhibition, most hits filed as inhibitors. hit rate 0.21% among 410,000. AID 624170; note: % is set by controls: 0 for no effect and ±100 for the full control effect
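Enzyme dispensed in phosphate buffer (45 mM, pH 8.2, 0.02% Tween-20), compounds pinned in, then 1 mM L-glutamine solution and the glutamate oxidase–HRP–Amplex Red mix added; fluorescence read immediately and again after 30 min at room temperature.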
* hit, by the source's call; ? = inconclusive; nt = not tested or not shown; ! = not confirmed by another sample; [ ] = remark or other dose. Calls come from the whole dose curve; as a rule, active = well fitted curve in the direction sought with a large enough effect; inconclusive = small, poorly fitted or top-dose-only effect, or another doubt; inactive = no such curve, though single readings can be large; an effect the other way counts as inactive or inconclusive. Potency is the fitted concentration of half-maximal effect.

SMILES	BAZ2B inh	L3MBTL1 inh	HP1b chromo inh	JMJD2A Tudor inh	G9a inh	GLS inhibitor
Cc1cccc(-c2cc3nc(C)cc(NCCCn4ccnc4)n3n2)c1	18µM*	nt	-13%	-23%[11.4 µM]	?	4%
CCOc1cc(/C=N\Nc2nc(-c3ccc(C)cc3)c(NC(C)=O)s2)ccc1O	-38%	-10%	?	28µM*	32µM*	-3%
NC(=S)N/N=C/c1c(O)ccc2ccccc12	2.5µM*	nt	43%	56µM*	nt	23%
CCc1ccc(NC(=O)CSc2nc(N)c(NC(=O)c3ccc(F)c(F)c3)c(=O)[nH]2)cc1	-1%	nt	16%	-5%	nt	7%
CCn1c(=O)c(C(=O)NCCN2CCCCC2)c(O)c2ccccc21	?	-6%	17%	-35%	56µM*	1%
CC(Sc1nnc(NCc2ccccc2)s1)C(=O)Nc1ccc2c(c1)C(=O)c1ccccc1C2=O (stereo not given)	?	-9%	-16%	?	3.2µM*	-3%
CCOc1ccccc1NC(=O)Cn1ncc2c(=O)oc3ccc(C)cc3c21	-3%	nt	21%	-10%	-1%[59 µM]	-5%
COc1cccc(C(=O)N(Cc2ccc(N(C)C)cc2)Cc2ccco2)c1	22µM*	nt	?	40µM*	13µM*	5%
Cc1occc1C(=O)NNC(=O)c1cccc(F)c1	-6%	1%	25%	-14%[11.4 µM]	5%	11%
CC(C)Oc1ccc(CNC(=O)c2ccc(CS(=O)Cc3ccccc3Cl)o2)cc1 (stereo not given)	-18%	nt	34%	-21%	-36%[59 µM]	-20%
Cc1cc(N)n(-c2ccc(Oc3ccccc3)c(S(=O)(=O)O)c2)n1	56µM*	?	23%	-32%	50µM*	-5%
COc1ccc(C(=O)NC(=S)N2CCN(c3ccccc3O)CC2)cc1	nt	-7%	18%	-20%	nt	47%
CCOc1cc(CNc2ccc(O)cc2)cc(Br)c1OCc1ccccc1F	-32%	16µM*	18µM*	50µM*	11µM*	9%
O=C(Nc1ccc(N2CCCC2)cc1)c1ccccc1[N+](=O)[O-]	-38%	-3%	25%	-7%	13µM*	25%
COc1ccc(NC(=O)C2CCN(S(=O)(=O)c3ccc4[nH]c(=O)ccc4c3)CC2)cc1Cl	5%	nt	29%[57 µM]	-2%	8%[59 µM]	2%
CCc1ccc(-n2c3nc(=O)[nH]c(=O)c-3cc3c(C)nn(-c4ccccc4)c32)cc1	nt	nt	20%	-7%	-4%[59 µM]	10%
C=CC[n+]1ccc(/C=C2\C=Cc3cc(C)ccc3N2CC)c2ccccc21	14µM*	nt	?	20µM*	14µM*	2%
COc1ccc(OC)c(C2C(C(=O)N3CCCCC3)=C(C)Nc3nc4ccccc4n32)c1 (stereo not given)	1%	nt	12%	-16%	-25%[59 µM]	0%
Cn1cc(CN(CCCN2CCOCC2)C(=S)Nc2cccc(Cl)c2)c2ccccc21	?	4%	-24%	?	79µM*	18%
O=C(CCCn1c(=O)c2ccccc2n(Cc2cccc(F)c2)c1=O)NCc1ccccc1Cl	2%	nt	34%	-10%	-7%[59 µM]	0%
CCOC(=O)C1=C(N)Oc2cc(C)[nH]c(=O)c2C1c1ccncc1 (stereo not given)	-8%	-4%	21%	-12%	10%	10%
Cc1ccc(-c2nc3ccccc3c(=O)n2NC(=S)N(C)C)cc1	7%	6%	?	-11%	4µM*	11%
Cc1ccccc1NC(=O)CSc1nc2c(c(=O)n(C)c(=O)n2C)n1C	-14%	nt	16%	-7%	71µM*	-7%
O=C1CCCN1c1ccc(C(=O)N(Cc2nnc(-c3ccccc3Cl)o2)C2CC2)cc1	7%	2%	30%	-10%	13µM*	2%
S=C1NCCc2ccccc2C1c1ccccc1Cl (stereo not given)	45µM*	-9%	-14%	?	5%[59 µM]	11%
SMILES	BAZ2B inh	L3MBTL1 inh	HP1b chromo inh	JMJD2A Tudor inh	G9a inh	GLS inhibitor
COC(=O)CSc1nc(N)c(C#N)c(-c2ccc(O)cc2)c1C#N	-6%	-7%	42%	-16%	-2%	11µM*
Cc1ccsc1S(=O)(=O)N1CCCC(CCC(=O)NCc2ccccc2F)C1 (stereo not given)	-16%	0%	57%	-16%	79µM*	8%
Cc1cc(N2CCN(C)CC2)nc2ccc(NC(=S)NCc3cccs3)cc12	-33%	nt	-7%	-33%	40µM*	7%
CCOc1cc(C2C(C(=O)OC)=C(C)NC3=C2C(=O)c2ccccc23)ccc1OC (stereo not given)	-35%	nt	?	-32%	?	4%
CSC1=NC(C(Cl)(Cl)Cl)N=C(c2ccc(C)cc2)N1 (stereo not given)	-20%	18%	59%	-5%	14µM*	-2%
CSc1nccn1C(=O)c1ccccc1[N+](=O)[O-]	-31%	nt	10%	35µM*	35µM*	6%
Cc1ccc(OCC(=O)NNC(=S)NC(=O)C2CCCCC2)c(C)c1	-14%	nt	13%	-35%	18µM*	-7%
CCC(C)NC(=O)c1ccccc1NC(=O)CN1C(=O)c2cccc3cccc1c23 (stereo not given)	5%	nt	66%	22%	26%[59 µM]	1%
COc1cccc(-n2sc3c(c2=S)-c2cc(OC)ccc2NC3(C)C)c1	10µM*	?	5.6µM*	11µM*	?	7%
Cn1nnnc1SCCNCc1ccc(OCc2ccc(Cl)cc2)cc1	-31%	nt	38%	-25%	5%[59 µM]	5%
O=C(N=C1SC2CS(=O)(=O)CC2N1c1ccc(Cl)cc1Cl)C1CCCO1 (stereo not given)	-7%	nt	37%	-3%	3%	2%
CC(=O)Nc1ccc2nc(CN3CCC(CO)(CCc4ccccc4)CC3)ccc2c1	-33%	-19%	10%	32µM*	-39%	-2%
Cc1cc(C)c(Cn2c3ccccc3c3cnn(CC(=O)NCCCc4ccccc4)c(=O)c32)c(C)c1	-3%	nt	36%	?	3%[59 µM]	-1%
Cc1ccc(CSc2nncn3c2cc2sccc23)cc1	-3%	nt	33%	3%	-1%[59 µM]	-8%
CCCOc1ccc(CNC(=O)C(NS(=O)(=O)c2cccs2)C(C)C)cc1 (stereo not given)	-32%	nt	26%	-2%	0%[12.7 µM]	-29%
Cc1cc(C)c2c(=O)cc(C(=O)Nc3ccc(S(=O)(=O)N(C)Cc4ccccc4)cc3)oc2c1	-1%	nt	2%	-19%	1%[59 µM]	0%
